# About 4,100 (1.2%) of roughly 330,000 compounds were called active. About 2% were inconclusive and are not listed. Rule for the calls: active = max response of -50% or lower; inconclusive = between -30% and -50%; inactive = -30% or higher. The entries come from a sample that favours actives as a whole.
# Target: Phosphatidylinositol 5-phosphate 4-kinase type-2 alpha (Homo sapiens) (UniProt P48426)
# Assay: qHTS for Inhibitors of phosphatidylinositol 5-phosphate 4-kinase (PI5P4K); note: value at the top dose of about 77 µM
# Settings: PI5P4Kalpha enzyme, ADP-Glo luminescence, 60 min; hits give low values
# Procedure, shortened: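 Compounds were pin-transferred onto PI5P4Kalpha and substrate in HEPES pH 7.4 buffer with EGTA, CHAPS and 5% DMSO. ATP (5 microM final) started the reaction, which ran 60 minutes at room temperature before ADP-Glo detection.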
# % is set by controls: 0 for no effect and ±100 for the full control effect.
# Phosphatidylinositol 5-phosphate 4-kinase type-2 alpha (Homo sapiens), sequence (P48426 whole entry, looked up): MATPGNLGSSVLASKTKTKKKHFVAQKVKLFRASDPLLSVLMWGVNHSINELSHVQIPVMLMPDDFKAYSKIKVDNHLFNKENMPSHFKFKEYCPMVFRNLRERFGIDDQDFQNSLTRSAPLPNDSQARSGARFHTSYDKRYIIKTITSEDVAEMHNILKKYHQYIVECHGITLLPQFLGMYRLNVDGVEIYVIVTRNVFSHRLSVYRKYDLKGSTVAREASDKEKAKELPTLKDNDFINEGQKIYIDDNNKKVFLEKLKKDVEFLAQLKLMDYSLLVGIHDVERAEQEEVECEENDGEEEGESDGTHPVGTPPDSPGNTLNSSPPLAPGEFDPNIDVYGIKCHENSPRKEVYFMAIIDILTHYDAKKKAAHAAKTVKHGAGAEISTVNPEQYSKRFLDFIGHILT
row,SMILES,max response
1,COc1cncc(-c2cnc3sc(NCCc4ccccn4)nn23)c1,-5.87% (inactive)
2,O=S1(=O)CC(N2CCN(Cc3ccccc3F)CC2)CN1Cc1cn(Cc2cccc(C(F)(F)F)c2)nn1 (stereo not drawn),4.9% (inactive)
3,CCOC(=O)C1=CCC(c2ccc(F)cc2)N(S(=O)(=O)c2ccc(C)cc2)C1 (stereo not drawn),8.18% (inactive)
4,CC(=O)c1ccc(S(=O)(=O)N2CCN(C(=O)/C=C/c3ccc4ccccc4n3)CC2)cc1,-58.5% (active)
5,CN1CCN(c2ccc3c(c2)OC[C@H](Cc2ccccc2)NS3(=O)=O)CC1,6.74% (inactive)
6,CC(=O)N(CC1CCCO1)C1(C(=O)NC2CCCC2)CCCCC1 (stereo not drawn),8.44% (inactive)
7,CC(=O)Oc1ccc(Cn2c(C)c(C(=O)NCc3ccc(C#N)cc3)sc2=O)cc1,2.41% (inactive)
8,Cc1ccccc1-c1nc(NC(C)C)nc2cc(-c3ccccc3)sc12,8.32% (inactive)
9,Cc1cc(NC(=O)COc2ccc([N+](=O)[O-])cc2)no1,-7.69% (inactive)
10,Cc1ccc(Cn2c(C)nc3c(c2=O)c2nc4ccccc4nc2n3Cc2ccco2)cc1,-62.3% (active)
11,COC(=O)C1(C(=O)OC)C[C@H](c2ccccc2)N(Cc2ccccc2OC)[C@@H]1c1ccccc1,15.9% (inactive)
12,Cc1ccc(S(=O)(=O)N2[C@@H](Cc3ccccc3)CO[C@H]2CC(=O)OCc2ccccc2)cc1,4.77% (inactive)
13,COc1cccc2sc(N(CCCN(C)C)C(=O)C(c3ccccc3)c3ccccc3)nc12,12.8% (inactive)
14,O=C(/C=C/c1ccc(F)cc1)NCCNC(=O)/C=C/c1ccc(F)cc1,3.31% (inactive)
15,CC(C)NC(=O)N1Cc2cc(C(=O)NCC(F)(F)F)nc(-c3cccc(-c4cc5ccccc5o4)c3)c2[C@@H]1CCO,10.9% (inactive)
16,COc1ccc(N(C(=O)c2cccnc2)S(=O)(=O)c2ccc(OC)c(OC)c2)cc1,0.0951% (inactive)
17,CC1(C(=O)Nc2ccc3c(c2)OCCO3)CSCC(=O)N1CCOc1ccccc1 (stereo not drawn),-1.05% (inactive)
18,N#Cc1cccc(NC(=O)c2cc(C3CCCCN3C(=O)CCc3ccccc3)on2)c1 (stereo not drawn),-3.06% (inactive)
19,CCC(c1nnnn1Cc1ccco1)N(Cc1cc2cc(OC)ccc2[nH]c1=O)C1CCCCC1 (stereo not drawn),-18.4% (inactive)
20,CCc1nc2ccc(C(=O)N(C)CCN(C)C)cn2c1N(CC)CCOC,2.65% (inactive)
21,CCOC(=O)N1C(=O)C[C@](Sc2ccc(C)cc2)(C(=O)OC)[C@H]1c1ccccc1,5.07% (inactive)

row,SMILES,max response
1,CCCNC(=O)C1(C)CCN(Cc2csc(-c3ccc(Cl)cc3)n2)C1 (stereo not drawn),-11.7% (inactive)
2,O=C(Nc1ccc(Cl)c(C(F)(F)F)c1)C1Cc2c(-c3ccccc3Oc3ccccc3)ccnc2O1 (stereo not drawn),6.93% (inactive)
3,COc1ccc(-c2ccc(C(=O)NC(C)C)c3occc23)c(C)c1,4% (inactive)
4,CC(C)Cn1cc(-c2cncc3nccn23)cn1,1.47% (inactive)
5,O=C1CC(c2ccccc2)=NN1c1ccc([N+](=O)[O-])cc1,-52.7% (active)
6,COCOc1cccc(CN2CCC(C)(Oc3ccc(SC)cc3)C2)c1 (stereo not drawn),9.73% (inactive)
7,CN1OC[C@@H]2CN(S(=O)(=O)c3cccc4ccccc34)[C@H](c3ccc(N4CCCCC4)cc3)C[C@@H]21,7.24% (inactive)
8,COC(=O)c1cccc(NC(=O)CSc2nc(C)cc(=O)[nH]2)c1,-26.1% (inactive)
9,Cc1ccc(NC(=O)Cn2sc3ccccc3c2=O)cc1,-87% (active)
10,CCOC(=O)C1(C)CCCN(C(=O)c2ccc(F)c(Cl)c2)C1 (stereo not drawn),-14.5% (inactive)
11,CCCCNC(=O)C[C@@H]1C[C@@]2(C(=O)OC)CC(C)(C)CC=C2N(Cc2ccco2)C1=O,4.39% (inactive)
12,CCCCc1c(-c2ccc(Cl)cc2)ncn1CCc1ccccc1OC,19% (inactive)
13,O=C(NC(c1ccc(-c2ccccc2)cc1)c1cnccn1)C1CCN(CCOc2ccc(Cl)cc2Cl)CC1 (stereo not drawn),31% (inactive)
14,COc1ccc(S(=O)(=O)/N=C2\C=C(NS(=O)(=O)c3ccccc3)C(=O)c3ccccc32)cc1,-64.4% (active)
15,CN1OC[C@@H]2CN(C(=O)c3cccc4ccccc34)[C@H](c3ccc(N4CCCCC4)cc3)C[C@@H]21,-0.774% (inactive)
16,CC(C)C[C@H]1CNC(=O)C(=O)N1C[C@H]1CCCN1C[C@H](Cc1ccc(O)cc1)N1C[C@H](CC(C)C)N(CC2CCCCCC2)C(=O)C1=O,-0.421% (inactive)
17,CC(C)c1ccc(Nc2nnc(SCC(=O)c3nnc(-c4ccccc4)o3)s2)cc1,-79.1% (active)
18,COc1cc(NC(=O)COc2ccccc2Cl)ccc1NC(=O)C(C)C,-11.3% (inactive)
19,O=C(Nc1ccccc1)C1CCN(C(=O)c2ccc(Br)cc2)CC1,-5.42% (inactive)
20,CC1(C)Cc2ccccc2-c2[nH]c(=S)[nH]c(=O)c21,-19.7% (inactive)
21,O=C(COC(=O)CCC(=O)c1cccs1)NCc1ccco1,-63% (active)

row,SMILES,max response
1,O=C(c1cccnc1)N(c1cc2sc(=O)oc2c2ccccc12)S(=O)(=O)c1ccccc1,-69.2% (active)
2,O=C(NCc1cccc(C(F)(F)F)c1)c1ccc2sc(COCCO)nc2c1,-7.68% (inactive)
3,O=C(C[C@H]1C[C@@H]2c3cc(NC(=O)C4CCC4)ccc3O[C@@H]2[C@H](CO)O1)NC1CCCCC1,-3.63% (inactive)
4,O=Cc1cn(CCOc2ccc(F)cc2)c2ccccc12,7.27% (inactive)
5,COc1ccc(NC(=O)c2sc(=O)n(Cc3ccc(S(=O)(=O)N(C)C)cc3)c2C)cc1,-4.44% (inactive)
6,COc1cccc(-c2cnc3c(NC(C)=O)cc(-c4cc(F)ccc4OC)cn23)c1,0.465% (inactive)
7,Nc1ncnc2c1ncn2[C@@H]1O[C@H](C(=O)N2CCCN(Cc3ccccc3F)CC2)[C@@H](O)[C@H]1O,1.03% (inactive)
8,CCCC(=O)N1CCC1(C)C(=O)NCc1ccc(SC)cc1 (stereo not drawn),0.695% (inactive)
9,O=C(O)c1cc([N+](=O)[O-])c(Nc2cccc3ccccc23)c([N+](=O)[O-])c1,-64.5% (active)
10,CC(OC(=O)CNC(=O)c1ccc(Cl)c([N+](=O)[O-])c1)C(=O)NCc1ccco1 (stereo not drawn),-12% (inactive)
11,O=C(N/N=C/c1ccco1)c1csc2c1CCCC2,-21.6% (inactive)
12,COC(=O)[C@@]12C[C@@H](CC(=O)NCc3cccc(C(F)(F)F)c3)C(=O)N(Cc3ccco3)C1=CCC(C)(C)C2,-1.12% (inactive)
13,COC(=O)C[C@H]1C=C[C@@H](NS(=O)(=O)c2ccc(C)cc2)[C@@H](CO)O1,0.772% (inactive)
14,COc1cc(NC(=O)c2cc(-c3ccc(F)cc3OC(C)C)n[nH]2)cc(OC)c1OC,-6.5% (inactive)
15,C[C@@H]1CN([C@@H](C)CO)C(=O)CCCn2nncc2CO[C@@H]1CN(C)S(=O)(=O)c1ccc(-c2ccccc2)cc1,-0.942% (inactive)
16,COC(=O)[C@@]12C[C@@H](CC(=O)N3CCCCC3)C(=O)N(Cc3ccc4c(c3)OCO4)C1=CCC(C)(C)C2,-2.52% (inactive)
17,COc1c(O)cc2oc(-c3ccc(O)c(O)c3)cc(=O)c2c1O,-59.1% (active)
18,O=C(COC(=O)c1cc(S(=O)(=O)N2CCCCC2)ccc1Cl)NCc1ccco1,-24.6% (inactive)
19,CC(C)NC(=O)NC(=O)COC(=O)c1ccc(NC(=O)CC#N)cc1,-8.69% (inactive)
20,O=C1/C(=C/c2ccc(F)cc2)SC(=S)N1NS(=O)(=O)c1ccccc1,-65.3% (active)
21,COCCCNC(=O)c1cccc2c(-c3ccc(O)c(OC)c3)coc12,4.94% (inactive)

row,SMILES,max response
1,Nc1ccc2nc3c(=O)[nH]c(=S)[nH]c3nc2c1,-105% (active)
2,NC(Cc1ccc(F)cc1)c1csc(Nc2nncc3ccccc23)n1 (stereo not drawn),-1.97% (inactive)
3,CC1=C(C(=O)N(C(C)C)C(C)C)CC(CC(=O)NCCCCc2ccccc2)C(=O)N1CCC1=CCCCC1 (stereo not drawn),-0.015% (inactive)
4,CC(C)(C)CC(=O)Nc1nc(C(N)Cc2ccc(C(F)(F)F)cc2)cs1 (stereo not drawn),0.168% (inactive)
5,Cc1nc(C(F)(F)F)ccc1C(=O)N1CCC1(C)C(=O)NS(=O)(=O)c1ccccc1Cl (stereo not drawn),-2.74% (inactive)
6,CCCCC(=O)N(C)c1c(CC)nc2c(OCc3ccc(S(C)(=O)=O)cc3)cccn12,-1.42% (inactive)
7,O=C(/C=C(O)/C=C/c1ccc(O)cc1)/C=C/c1ccc(O)cc1,-59.8% (active)
8,O=C1NC(O)CCN1C1CC(O)C(CO)O1 (stereo not drawn),-0.0784% (inactive)
9,O=[n+]1c2c(n([O-])c3cc(Br)ccc31)CCC2,-56.6% (active)
10,CC1=C(C(=O)OCc2ccccc2)C(c2ccc(C(F)(F)F)cc2)NC(=O)N1CCCCCC(=O)O (stereo not drawn),-6.37% (inactive)
11,COc1ccc(CCCNC(=O)C2Cc3c(-c4cccc(C(N)=O)c4)ccnc3O2)cc1 (stereo not drawn),-10.3% (inactive)
12,COc1ccc(/C=C(\C#N)C(=O)OCC(=O)N(C)C2CCS(=O)(=O)C2)cc1 (stereo not drawn),4.63% (inactive)
13,COc1ccc(C(C(=O)Nc2c(C)cccc2C)N2CCN(c3ccc(C)cc3)CC2)cc1 (stereo not drawn),5.89% (inactive)
14,C=CCNC(=O)CSc1nc2sc(C)c(C)c2c(=O)[nH]1,-2.42% (inactive)
15,O=C(Nc1ccc(S(=O)(=O)N2CCOCC2)cc1)C1CCN(S(=O)(=O)c2ccc(Cl)cc2)CC1,11.3% (inactive)
16,N#Cc1ccc(/C=C2\CCn3c2nc2cc(C(=O)O)ccc2c3=O)cc1,-10.5% (inactive)
17,COc1ccc(OCCCC(=O)Nc2nnc(C3CCCO3)s2)cc1 (stereo not drawn),-53% (active)
18,CCc1nc2ccc(C(=O)NCCNC(C)=O)cn2c1N(CC)Cc1cccc(Br)c1,2.11% (inactive)
19,C/C(=N\NC(=O)c1ccc2ccccc2c1)c1cccnc1,-3.12% (inactive)
20,COc1ccc(CNC(=O)C2CCN(C(=O)c3ccccc3)CC2)cc1,6.89% (inactive)

# From PubChem BioAssay AID652105 (National Center for Advancing Translational Sciences (NCATS), 2013)
